MCF10A rerep = inducers of DNA re-replication in MCF 10A breast cells; 350,000 tested, 2.9% active; MCF 10A DNA re-replication, Hoechst nuclear intensity, 48 h; Potency, µM (highest dose often 46.1 µM), without a hit: top-dose activity, positive = re-replication, most hits filed as activators; also: potency is read from the fitted curve at half-maximal effect; % of control where 0% means no effect; nearly all actives have a fitted effect of over 50% in size
Gal4-VP16 FLuc = Gal4-VP16 reporter inhibition counter-screen; Drosophila S2 Gal4-VP16 UAS-luciferase, luminescence, 20 h; 310,000 tested, 3.5% active; Potency, µM (titrated, usually from 53.6 µM), inactives show at the top dose activity, negative = inhibition, hits mostly inhibitors;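 also: Gal4-VP16 expression switched on by copper sulfate through the metallothionein promoter; potency is read from the fitted curve at half-maximal effect; % is scaled to controls: 0 for no effect and ±100 for the full control effect; nearly all actives have a fitted effect of over 50% in size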
IL-1B inflam inh = inhibitors of inflammasome signaling (IL-1 beta secretion); 360,000 tested, 4.7% active; AID 743279; THP-1 LPS/ATP IL-1B secretion, AlphaLISA, 16 h; active compounds read low; activity change, % at 57.5 µM; in the data active = activity change below about -50%; inconclusive = mostly about -30% to -49%; also: % is scaled to controls: 0 for no effect and ±100 for the full control effect
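Secreted IL-1B measured by AlphaLISA bead assay after 16 h compound exposure of THP-1 cells; compounds (final up to 57.5 uM) added 1 h before LPS (250 ng/mL) and ATP (1.25 mM) stimulation; lower signal means less secretion.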
SW480 rerep = inducers of DNA re-replication in SW480 colon cancer cells | Potency, µM (highest dose often 46.1 µM), for the others: at the highest dose re-replication activation, actives largely listed as activators | 340,000 tested, 1.8% active | SW480 DNA re-replication, Hoechst DNA content imaging, 48 h; also: potency is read from the fitted curve at half-maximal effect; % of control where 0% means no effect; nearly all actives have a fitted effect of over 55% in size
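Per well, 250 cells were exposed to pinned compound for 48 hr. Nuclear DNA was visualised with Hoechst (40 min, 37 C) and total object intensity recorded by fluorescence scanning.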
RORg inh = ROR gamma (mouse) transcription inhibition | P51450 | Drosophila S2 Gal4-RORgamma UAS-luciferase reporter, 20 h | Potency, µM (series often up to 53.6 µM), inactives show at the highest dose activity change, negative = inhibition, usual class: inhibitors | 310,000 tested, 5.4% active | AID 2551; also: potency is read from the fitted curve at half-maximal effect; % is scaled to controls: 0 for no effect and ±100 for the full control effect; nearly all actives have a fitted effect of over 60% in size
Target sequence (P51450 whole entry, looked up, the tested form may be a part): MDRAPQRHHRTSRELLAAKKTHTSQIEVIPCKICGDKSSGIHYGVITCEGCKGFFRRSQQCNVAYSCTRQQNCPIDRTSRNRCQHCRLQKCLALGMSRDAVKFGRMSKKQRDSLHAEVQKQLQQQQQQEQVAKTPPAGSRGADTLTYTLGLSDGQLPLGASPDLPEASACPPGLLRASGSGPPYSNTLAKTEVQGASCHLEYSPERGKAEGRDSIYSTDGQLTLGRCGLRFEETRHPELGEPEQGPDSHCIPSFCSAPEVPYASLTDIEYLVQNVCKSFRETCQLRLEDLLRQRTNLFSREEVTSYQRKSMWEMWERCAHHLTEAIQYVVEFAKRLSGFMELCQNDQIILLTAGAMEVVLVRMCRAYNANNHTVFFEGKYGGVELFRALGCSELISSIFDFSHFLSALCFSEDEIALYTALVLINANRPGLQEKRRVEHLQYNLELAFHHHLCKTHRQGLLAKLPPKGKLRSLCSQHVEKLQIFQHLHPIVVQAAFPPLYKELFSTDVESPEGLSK
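A Gal4/UAS one-hybrid system in insect cells: metallothionein-promoter Gal4–ROR gamma fusion plus Photinus luciferase reporter. Copper sulfate 700 uM final, 20 hr ambient incubation, luminescent detection after 10 min with reagent.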
The depositor's hits bear a star; ? = inconclusive; / = not tested or not shown; [ ] = another dose, or the depositor's remark. The list is not random: actives were taken first. Their share in the collection is about 11%. Unless noted, calls follow the shape of the dose curve; as a rule, active = well fitted curve in the direction sought with a large enough effect; inconclusive = small, poorly fitted or top-dose-only effect, or another doubt; inactive = no such curve, though single readings can be large; an effect the other way counts as inactive or inconclusive.

SMILES | MCF10A rerep | Gal4-VP16 FLuc | IL-1B inflam inh | SW480 rerep | RORg inh
CCOC(=O)CCCNC(=O)CN1CCC(c2nc3ccccc3s2)CC1 | -0.3% | 7.2% | 9.6 | 1.1% | -1.7%
CCOC(=O)C1CCCN(Cc2c(C(=O)N3CCOCC3)nc3ccccn23)C1 (centres undefined) | ? | -5.9% | -67.7* | 0.4% | -1.3%
COC(=O)c1ccc(C(=O)NC2CCSc3ccccc32)cc1 (centres undefined) | 1.4% | 3.5% | 0.0 | 13.8% | -0.5%
Cc1cc(COc2ccccc2)oc1C(=O)O | 9.4% | 6.31µM* | 2.2 | -7.3% | 5.01µM*
O=C(N/N=C/c1cc([N+](=O)[O-])ccc1O)C(O)(c1ccccc1)c1ccccc1 | ? | 0.891µM* | 182.5 | 20.6µM* | 0.891µM*
Cc1cc(C)cc(NC2=C(N)C(=O)c3ccccc3C2=O)c1 | 8.3% | -5.7% | -6.9 | -14.7% | -11.3%
COc1ccc(Cl)cc1C(=O)Nc1ccncc1 | 1.9% | -1.9% | -66.1* | -55.8% | 29.8%
Cc1[nH]c2ccc(-c3n[nH]c(=S)n3-c3ccccc3)cc2c1C | ? | ? | 1.8 | -7.0% | 7.94µM*
Cc1cc(C(=O)C(=O)O)c(C)n1-c1ccc(Cl)cc1 | 20.4% | -16.8% | 2.3 | -5.4% | 34.4%
C=CCN(C(=O)CSc1nc2ccsc2c(=O)n1Cc1ccc(C(=O)O)cc1)c1ccccc1 | / | / | 62.9 | / | /
O=c1[nH]c(Nc2ccccc2)cc2ccccc12 | 13µM* | -4.2% | -7.2 | 19.1% | 3.1%
COc1ccc(CCNC(=O)CSc2nnc3ccc(-c4ccccn4)nn23)cc1 | 1.8% | / | 8.3 | -4.5% | /
COc1ccc(OC)c(-c2csc(NC(=O)c3ccc(F)cc3)n2)c1 | 6.51µM* | 10µM* | -1.8 | ? | 11.2µM*
O=C(CC1CCCCC1)Nc1nc2ccccc2s1 | -5.4% | 1.2% | ? | -1.5% | -11.4%
COc1cccc([C@@H]2Oc3ccc(OC)cc3C[C@H]2O)c1 | / | 3.9% | / | / | 36.2%
Cc1ccc(CNc2ncnc3ccc(-c4c(C)noc4C)cc23)cc1 | / | 2.9% | / | / | -42.2%
COc1cc2c(cc1OC)[C@H](Cc1ccc(O)cc1)NCC2 | 16.4µM* | 1.1% | -103.5* | ? | 13.1%
CCN(CC)c1ccc(NC(=O)CSc2nc(C3CC3)nc3ccccc23)cc1C | 6.51µM* | -19.1% | -18.2 | 8.2µM* | 4.9%
Cc1ccc(C(=O)Nc2nc(-c3ccc([N+](=O)[O-])cc3)cs2)o1 | 1.5% | ? | -8.2 | -32.7% | 19.5%
CC/C=C\C/C=C\C/C=C\C/C=C\C/C=C\C/C=C\CCC(N)=O | / | -2.4% | / | / | -0.7%
COc1cc(OC)c(OC)cc1/C=C/C(=O)c1ccc(NS(=O)(=O)c2ccc(C)cc2)cc1 | 5.8µM* | 5.2% | -59.9* | ? | ?
O=C(c1ccc(-c2ccccc2)c(F)c1)C1CCCN(C(=O)c2cncs2)C1 (centres undefined) | 1.8% | ? | ? | -9.3% | ?
COc1ccc(/C=C2/CCc3ccccc3C2=O)cc1OC | 13.6% | ? | -98.7* | -0.4% | ?
O=C(CN1C(=O)S/C(=C\c2ccccc2)C1=O)NC1CCS(=O)(=O)C1 (centres undefined) | 1.6% | -12.9% | -14.6 | -24.6% | -12.0%
O=C(C[C@@H]1C/C=C\CCC(=O)OC[C@@H]2CCCN2C1=O)N[C@@H](CO)Cc1ccccc1 | 2.1% | / | 5.5 | 5.3% | /
SMILES | MCF10A rerep | Gal4-VP16 FLuc | IL-1B inflam inh | SW480 rerep | RORg inh
Cc1sc2nc(SCC(=O)c3cc(C)n(CC4CCCO4)c3C)n(C(C)C)c(=O)c2c1C (centres undefined) | 16.0% | 11.2µM* | 57.5 | -1.1% | ?
C/C(=N\NC(=O)c1cccc(N/N=C(\C)c2ccco2)c1)c1ccco1 | 4.4% | -4.3% | 4.7 | -1.9% | 2.3%
CC(=O)NNc1nc(-c2ccc(NC(C)=O)cc2)cs1 | 0.3% | ? | -7.0 | -0.2% | -5.3%
Clc1ccc(C[n+]2cc(-c3ccccc3)n3c2CCCCC3)c(Cl)c1 | 5.4% | 12.6µM* | -91.2* | 0.4% | ?
NNC(=O)c1oc2nc(-c3ccc(Cl)cc3)cc(-c3ccccc3)c2c1N | 8.2µM* | 4.0% | -81.9* | 23.1µM* | -22.3%
O=C(NCCc1ccccc1)C(=O)N/N=C/c1ccccc1C(F)(F)F | -21.3% | 0.7% | -6.2 | 18.4% | -1.5%
c1ccc2c(c1)NCCS2 | -51.7% | -3.5% | 9.1 | -1.9% | 14.1%
O=C(Nc1cccc(Cl)c1)c1csc([C@H]2C[C@H](O)[C@@H](CO)O2)n1 | / | / | -2.7 | / | /
O=C(N/N=C/c1ccc([N+](=O)[O-])o1)c1cc2c(ccc3ccccc32)o1 | 2.59µM* | ? | -13.1 | ? | 2.6%
Cc1ccc(-c2nc3n(n2)Cc2ccccc2-3)cc1 | ? | 10µM* | -19.9 | -6.8% | ?
CCSc1nnc(-c2sc3nnc(-c4ccccc4)c(-c4ccccc4)c3c2N)o1 | 3.26µM* | 1.7% | ? | ? | 15.5%
O=C(CCN1C(=O)/C(=C/c2ccccc2)SC1=S)NCCCN1CCOCC1 | 16.6% | 3.5% | -58.9* | -3.8% | 24.4%
O=C(NNC(=S)NCc1ccc(Cl)cc1)c1ccc(Br)o1 | 28.2% | -3.2% | 5.0 | -24.1% | 9.6%
CCOc1cc2[nH]c(=S)n(C(C)C)c(=O)c2cc1OCC | 13.6% | 7.08µM* | 42.3 | 1.2% | 2µM*
CC(C)c1nnc(NC(=O)CCC(=O)NCCc2ccccc2)s1 | 0.5% | -1.9% | 18.1 | -1.4%[9.22 µM] | 12.2%
C=CC[C@H](CC(=O)NCCO)C(=O)NCCOC(=O)[C@@H](CC=C)CC(=O)OC(C)(C)C | -7.5% | / | 21.8 | -3.5% | /
O=C(c1ccco1)N1CCC2(CC1)CN(C(c1ccccc1)c1ccccc1)C2 | / | -12.4% | / | / | ?
COc1cc(C(C)=O)ccc1OCCCOc1cccc2cccnc12 | 0.6% | 17.1% | -11.0 | ? | ?
Cc1ccc(-n2c(-c3ccco3)nc3nc4ccccc4nc32)cc1 | ? | 3.4% | -11.2 | 1.03µM* | 7.0%
CCOCCCNC(=O)/C(C#N)=C/c1ccc([N+](=O)[O-])o1 | 5.17µM* | 1.3% | -110.8* | ? | 12.4%
O=C1CCCCC1Sc1nnc(-c2ccc3c(c2)OCO3)o1 (centres undefined) | -0.5% | 0.891µM* | 1.1 | -0.3% | 0.562µM*
O=C(NNc1nc2ccccc2nc1C(F)(F)F)c1ccccc1 | 1.2% | 15.8µM* | -18.1 | 4.2% | 7.94µM*
Cc1nc(SCC(=O)N2CCC(Cc3ccccc3)CC2)[nH]c(=O)c1C | ? | / | 9.5 | -6.0% | /

Bioassay records (PubChem BioAssay)
